In the library only some 6.3% were active in any assay of this set; here they are far more common.
Mdm2 MdmX PPI = human Mdm2/MdmX binding inhibition; inhibition, % at 8 µM; SaOS-2 split-luciferase Mdm2/MdmX complementation, luminescence; 330,000 tested, 3% active; AID 485346; O15151+Q00987;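 active = inhibition of at least 50% at 8 µM in the primary screen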
Target sequence (O15151 whole entry, looked up): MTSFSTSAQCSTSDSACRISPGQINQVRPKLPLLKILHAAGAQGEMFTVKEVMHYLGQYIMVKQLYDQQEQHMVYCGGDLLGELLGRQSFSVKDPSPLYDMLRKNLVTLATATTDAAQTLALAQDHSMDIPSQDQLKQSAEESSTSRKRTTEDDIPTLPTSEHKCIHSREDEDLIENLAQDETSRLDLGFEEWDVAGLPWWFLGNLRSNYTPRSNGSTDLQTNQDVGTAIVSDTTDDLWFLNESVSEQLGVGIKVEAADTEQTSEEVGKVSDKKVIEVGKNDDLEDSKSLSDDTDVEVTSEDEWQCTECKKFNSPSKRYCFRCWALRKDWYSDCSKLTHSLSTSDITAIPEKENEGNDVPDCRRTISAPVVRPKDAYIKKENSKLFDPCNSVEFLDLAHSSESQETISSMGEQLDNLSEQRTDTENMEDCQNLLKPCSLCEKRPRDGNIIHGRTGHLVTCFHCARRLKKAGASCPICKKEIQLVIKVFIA
Target sequence (Q00987 whole entry, looked up): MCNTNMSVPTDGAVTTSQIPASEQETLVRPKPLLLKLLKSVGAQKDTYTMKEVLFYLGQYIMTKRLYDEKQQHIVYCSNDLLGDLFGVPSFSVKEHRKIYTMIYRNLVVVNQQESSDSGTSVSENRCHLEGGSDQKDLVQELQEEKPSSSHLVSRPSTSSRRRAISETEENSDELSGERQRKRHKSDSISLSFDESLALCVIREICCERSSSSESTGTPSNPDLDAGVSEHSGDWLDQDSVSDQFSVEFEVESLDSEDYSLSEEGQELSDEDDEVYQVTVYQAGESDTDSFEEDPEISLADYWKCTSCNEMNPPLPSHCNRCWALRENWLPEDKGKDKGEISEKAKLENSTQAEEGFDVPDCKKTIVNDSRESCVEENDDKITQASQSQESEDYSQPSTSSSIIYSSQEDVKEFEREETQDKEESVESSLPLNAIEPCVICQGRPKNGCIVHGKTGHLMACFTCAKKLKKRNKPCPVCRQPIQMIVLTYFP
tim10-1 inh = tim10-1 yeast growth inhibition. S. cerevisiae tim10-1 ts strain growth, BacTiter-Glo, 24 h. inhibition, % at 20 µM. 330,000 tested, 2.2% active. AID 463190;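 active = inhibition of at least 40%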;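 note: mutant grown at 25 °C; 0% = DMSO wells with yeast and 100% = wells holding no yeast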
TIM10 inh = inhibits growth of TIM10 yeast strain; S. cerevisiae TIM10 strain growth, BacTiter-Glo luminescence, 24 h; inhibition, % at 10 µM; 330,000 tested, 1.4% active; AID 463195;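 active = inhibition of 40% or more at the single tested concentration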;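 note: wild-type TIM10 isogenic control strain grown at permissive 25 °C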
MPTP inh = permeability transition pore inhibition; isolated mouse mitochondria, Ca2+ swelling absorbance, 30 min; inhibition, % at 10 µM; 360,000 tested, 1.4% active; AID 602449;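 active = inhibition of 50% or more, scaled per plate between neutral and stimulator controls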;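 note: 0% = DMSO wells given calcium and 100% = 1 mM EGTA wells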
tim23-1 inh = growth inhibitors of tim23-1 mutant yeast; S. cerevisiae tim23-1 growth, BacTiter-Glo luminescence, 24 h; inhibition, % at 20 µM; 330,000 tested, 1.3% active;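 active = growth inhibition of the mutant yeast at or above 50%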;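 note: temperature-sensitive mutant grown at 25 °C; plate controls were DMSO-treated mutant yeast for no effect and medium wells lacking yeast for full effect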
Mdm2-MdmX conf = human Mdm2/MdmX binding inhibition, confirmed; shares compounds with Mdm2 MdmX PPI; luminescent assay; inhibition, % at 8 µM; 10,000 tested, 55% active; AID 489028; in the data active = inhibition above about 40%
FLuc counter = counter-screen for Mdm2/MdmX inhibitors: full-length luciferase. shares compounds with Mdm2 MdmX PPI. AID 504607. SaOS-2 full-length luciferase counterscreen, luminescence. 6,200 tested, 77% active. inhibition, % at 8 µM;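 active = mean inhibition at 8 µM reaching about 37%, which flags the compound as non-specific, limit read from the data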;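 note: p53-null SaOS-2 cells with luciferase driven by a doxycycline-inducible promoter; compound on cells about two nights before reading with doxycycline added after day one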
Starred values were filed as active, the others as inactive; · = no result shown.

SMILES | Mdm2 MdmX PPI | tim10-1 inh | TIM10 inh | MPTP inh | tim23-1 inh | Mdm2-MdmX conf | FLuc counter
CCOC(=O)c1cc(NC(=O)Nc2ccccc2Cl)c(C)nc1C | -13.0 | 30.8 | 20.9 | -0.6 | 6.5 | · | ·
COc1ccc(N2CC(C(=O)Nc3nc4ccc(OC)cc4s3)CC2=O)cc1 (centres undefined) | 7.9 | 32.6 | -4.7 | 0.8 | 34.2 | · | ·
CC(C)(C)c1ccc(S(=O)(=O)NC(=O)C2(C)CCN2C(=O)Cc2cccs2)cc1 (centres undefined) | · | · | · | 5.2 | · | · | ·
O=C(Nc1cc(S(=O)(=O)N2CCOCC2)ccc1Cl)c1cc([N+](=O)[O-])ccc1Cl | 96.6* | 24.9 | 32.2 | -1.2 | 21.7 | 44.5* | 12.4
O=C1Nc2ccccc2-n2nnnc2C1N1CCN(C(=O)c2ccco2)CC1 (centres undefined) | · | · | · | -0.2 | · | · | ·
CC(C)CC(=O)O/N=C1\C(=O)N(Cc2ccc(Cl)cc2)c2ccc([N+](=O)[O-])cc21 | 59.5* | 20.5 | 21.6 | · | -42.9 | 26.1 | ·
Cc1[nH]c(=O)[nH]c(=O)c1CSc1nnc([C@@H](NC(=O)OC(C)(C)C)C(C)C)o1 | 83.5* | 27.7 | 10.1 | 2.2 | 6.4 | 3.1 | ·
COc1ccc(Cl)cc1NC(=O)c1nnn(CC(=O)Nc2ccc(C)c(C)c2)c1N | 52.6* | -15.6 | -16.9 | 2.8 | -8.8 | 31.9 | ·
NNC(=O)C1CCN(S(=O)(=O)c2ccc(Cl)cc2)CC1 | 7.8 | 1.2 | 10.1 | 0.3 | 9.5 | · | ·
C[C@@H]1CCCCO[C@@H](CN(C)S(=O)(=O)c2cn(C)cn2)[C@@H](C)CN([C@H](C)CO)C(=O)c2cc(NC(=O)Nc3ccc(C(F)(F)F)cc3)ccc2O1 | · | · | · | -0.5 | · | · | ·
C/C(=N\NC(=S)NC(C)C)c1ccccc1 | 1.9 | 14.4 | 6.7 | 0.9 | 19.9 | · | ·
N#Cc1ccc(-c2csc(NNC(=O)c3ccc(Br)cc3)n2)cc1 | 77.2* | -6.0 | 2.2 | 6.7 | 9.0 | 58.8* | 10.1
C/C(=N\Nc1ccc([N+](=O)[O-])cc1[N+](=O)[O-])c1cccnc1 | 19.1 | -36.1 | -13.1 | 1.7 | 16.8 | · | ·
OC(CSc1nnnn1-c1ccccc1)Cn1c2ccccc2c2ccccc21 (centres undefined) | · | · | · | 2.2 | · | · | ·
COC(=O)c1ccccc1NC(=O)CSc1nc(-c2ccco2)cc(C(F)(F)F)n1 | 66.7* | -0.3 | 8.3 | -0.3 | 20.3 | 61.8* | 73.6*
COc1cc(-c2nnc(NC(=O)CCS(=O)(=O)c3ccccc3)o2)cc(OC)c1OC | 79.4* | 22.3 | 2.7 | 0.2 | 3.4 | 65.4* | 63.3*
O=C(CCl)Nc1cc(S(=O)(=O)N2CCCCCC2)ccc1Cl | 92.1* | 15.2 | 17.7 | -7.2 | 43.8 | 35.6 | 49.6*
COc1cccc(C(O)c2nc(/C=C/c3ccccc3)cs2)c1 (centres undefined) | · | · | · | 1.1 | · | · | ·
COCCNC(=O)C1(C)CCCN(Cc2sc(C)nc2C)C1 (centres undefined) | · | · | · | -0.5 | · | · | ·
Cc1ccc(O)c(NC(=S)NC(=O)c2ccc(-c3ccc(Cl)cc3)o2)c1 | 50.9* | 15.2 | 0.9 | 3.8 | 23.4 | 27.8 | ·
COc1ccc(-c2nc3c(Cl)cc(C(F)(F)F)cn3c2Cc2ccc(C)cc2)cc1OC | · | · | · | 2.2 | · | · | ·
COc1ccc(NC(=O)Cn2nnc(C(=O)Nc3ccc(F)c(Cl)c3)c2N)cc1OC | 66.0* | 17.4 | 3.9 | 0.5 | 4.5 | 31.3 | ·
O=C1NC[C@H](Cc2ccccc2)N(C[C@@H]2CCCN2C[C@H](Cc2ccc(O)cc2)N2C[C@H](Cc3ccccc3)N(CCc3ccccc3)C(=O)C2=O)C1=O | · | · | · | -2.7 | · | · | ·
Cc1ccc(S(=O)(=O)N2C[C@H]3C(=O)C[C@@H](c4ccccc4)N(S(=O)(=O)c4cccc(C)c4)[C@H]3C[C@H]2c2ccccc2)cc1 | · | · | · | 1.3 | · | · | ·
Clc1ccc(OCc2nc(-c3ccccn3)n[nH]2)cc1 | 19.6 | 20.6 | 13.5 | 2.3 | 47.7 | · | ·
SMILES | Mdm2 MdmX PPI | tim10-1 inh | TIM10 inh | MPTP inh | tim23-1 inh | Mdm2-MdmX conf | FLuc counter
C[C@@H]1CN([C@H](C)CO)C(=O)c2cc(NC(=O)Nc3ccc(C(F)(F)F)cc3)ccc2O[C@H]1CN(C)S(=O)(=O)c1ccccc1 | 74.3* | 6.1 | -1.4 | 1.1 | 17.6 | 30.3 | ·
CCOC(=O)C(Cc1ccc(NC(=O)/C(=C/c2ccccc2)NC(=O)c2ccccc2)cc1)N1C(=O)c2ccccc2C1=O (centres undefined) | 51.8* | 16.3 | 10.2 | -0.1 | -3.3 | 19.1 | ·
Cc1cccc(-c2noc(CCC(=O)Nc3ccccc3)n2)c1 | -0.5 | 12.3 | -11.7 | 1.0 | 20.6 | · | ·
c1ccc(N2CCN(c3ncnc4sc5c(c34)CCC5)CC2)cc1 | 66.9* | 24.0 | 8.1 | -0.4 | 16.7 | 56.2* | 38.6*
Cc1cc(C)cc(N(CCC(=O)Nc2nnc(C3CC3)s2)S(=O)(=O)c2ccc(Cl)cc2)c1 | 51.3* | 8.8 | 7.1 | 0.9 | -3.3 | 59.9* | 76.5*
C=C[C@H](Cc1ccccc1)N(Cc1ccccc1)S(=O)(=O)N(Cc1ccccc1)[C@H](C=C)Cc1ccccc1 | 89.8* | 5.8 | -3.4 | 0.7 | -0.4 | 62.9* | 86.3*

Screening results as filed in PubChem.
